Here are results for 40 compounds from the supplement of paper PMC12067926.

Molecules are shown by their SMILES. Values without a mark were called inactive.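 Rule for the calls: active = growth AUC significantly below the DMSO wells by Dunnett test; inactive = the rest.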

The assay concerns Bacillus 1 (Bacillus foraminis). Kind of assay: relative growth (AUC of 72 h growth curve relative to DMSO control, dAUC) (ratio); higher = more growth (less inhibition), active = hit call of the paper. Conditions: 20 µM. As for the experimental part: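 Environmental bacterial isolates (Iceland stream sediment and Silwood Park soil) and whole stream-sediment communities were grown in LB from a 1:100 dilution with each pesticide at 20 µM (1% DMSO). A600 was read hourly for 72 h and the area under a spline-fitted growth curve (AUC) was computed. dAUC is the mean AUC of 3 biological replicates divided by the mean AUC of the DMSO controls. Significance was tested by Dunnett's test against the DMSO control.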
For `N#C/N=C1\SCCN1Cc1ccc(Cl)nc1`, the relative growth was 1.08.

Take `COP(=S)(OC)Oc1nc(Cl)c(Cl)cc1Cl`: the relative growth was 1.08.

As to `COc1ccc(C(=CC(=O)N2CCOCC2)c2ccc(Cl)cc2)cc1OC` (mixture of isomers), the relative growth was 0.924.

As to `CCOP(=S)(OCC)Oc1cc(C)nc(C(C)C)n1`, the relative growth is 0.963.

In the case of `CC(C)OC(=O)Nc1cccc(Cl)c1`, the relative growth is 1.15.

Take `COP(=O)(NC(C)=O)SC` (stereo not given): the relative growth is 1.02.

As for `CCOP(=S)(OCC)Oc1nc(Cl)c(Cl)cc1Cl`, the relative growth is 1.07.

For the compound `N#Cc1sc2c(=O)c3ccccc3c(=O)c=2sc1C#N`, the relative growth is 0.97.

As for `ClC1C(Cl)C(Cl)C(Cl)C(Cl)C1Cl` (stereo not given), the relative growth is 1.11.

As for `COc1cc(OC)nc(NC(=O)NS(=O)(=O)c2ncccc2C(=O)N(C)C)n1`, the relative growth is 1.08.

For `CCOc1ccc(C(C)(C)COCc2cccc(Oc3ccccc3)c2)cc1`, the relative growth is 0.954.

Take `C/C(=N\C#N)N(C)Cc1ccc(Cl)nc1`: the relative growth is 0.921.

On to `O=C(NCCc1ncc(C(F)(F)F)cc1Cl)c1ccccc1C(F)(F)F`, for which the relative growth was 0.999.

With `Cc1nnc(-c2ccccc2)c(=O)n1N`, the relative growth was 0.881.

Regarding `CC[C@H](C)[C@H]1O[C@]2(C=C[C@@H]1C)C[C@@H]1C[C@@H](C/C=C(\C)[C@@H](O[C@H]3C[C@H](OC)[C@@H](O[C@H]4C[C@H](OC)[C@@H](O)[C@H](C)O4)[C@H](C)O3)[C@@H](C)/C=C/C=C3\CO[C@@H]4[C@H](O)C(C)=C[C@@H](C(=O)O1)[C@]34O)O2.CO[C@H]1C[C@H](O[C@H]2[C@H](C)O[C@@H](O[C@@H]3/C(C)=C/C[C@@H]4C[C@@H](C[C@]5(C=C[C@H](C)[C@@H](C(C)C)O5)O4)OC(=O)[C@@H]4C=C(C)[C@@H](O)[C@H]5OC/C(=C\C=C\[C@@H]3C)[C@]54O)C[C@@H]2OC)O[C@@H](C)[C@@H]1O`, the relative growth is 0.944.

Consider `CC1(C(=O)Nc2ccc(O)c(Cl)c2Cl)CCCCC1`, for which the relative growth was 1.01.

In the case of `COCC(C)N(C(=O)CCl)c1c(C)csc1C` (stereo not given), the relative growth is 0.948.

On to `CN/C(=N/CC1CCOC1)N[N+](=O)[O-]` (stereo not given), for which the relative growth is 1.11.

Turning to `CN1COCN(Cc2cnc(Cl)s2)/C1=N\[N+](=O)[O-]`, the relative growth is 1.02.

As to `N#Cc1c[nH]cc1-c1cccc2c1OC(F)(F)O2`, the relative growth is 0.935.

For `COc1ncc(F)c2nc(S(=O)(=O)Nc3c(F)cccc3F)nn12`, the relative growth was 1.06.

Consider `CCOCn1c(-c2ccc(Cl)cc2)c(C#N)c(Br)c1C(F)(F)F`, for which the relative growth is 1.1.

For `CC1(C)[C@H](/C=C(\Cl)C(F)(F)F)[C@@H]1C(=O)OC(C#N)c1cccc(Oc2ccccc2)c1` (stereo not given in full), the relative growth was 1.05.

With `CO/C=C(/C(=O)OC)c1ccccc1Oc1cc(Oc2ccccc2C#N)ncn1`, the relative growth was 1.03.

Regarding `N#Cc1c(Cl)c(Cl)c(Cl)c(C#N)c1Cl`, the relative growth was 0.955.

Turning to `CC(C)CC(C)c1sccc1NC(=O)c1cn(C)nc1C(F)(F)F` (stereo not given), the relative growth was 0.959.

As to `CCOc1cc(Oc2ccc(C(F)(F)F)cc2Cl)ccc1[N+](=O)[O-]`, the relative growth was 0.956.

Consider `CCN(CC)c1nc(C)cc(OP(=S)(OC)OC)n1`, for which the relative growth is 1.03.

Turning to `O=C(O)c1nc(Cl)ccc1Cl`, the relative growth was 0.984.

On to `CN/C(=N\[N+](=O)[O-])NCc1cnc(Cl)s1`, for which the relative growth was 1.03.

Take `COC(=O)Nc1nc2ccccc2[nH]1`: the relative growth is 1.1.

For the compound `CCCCc1c(C)nc(NCC)nc1OS(=O)(=O)N(C)C`, the relative growth was 0.907.

Turning to `Cc1cc(C2CC2)nc(Nc2ccccc2)n1`, the relative growth was 0.911.

`COC(=O)N(OC)c1ccccc1COc1ccn(-c2ccc(Cl)cc2)n1`: the relative growth is 1.06.

In the case of `COC(=O)c1ccccc1S(=O)(=O)NC(=O)Nc1nc(C)nc(OC)n1`, the relative growth was 1.05.

As for `CC(C)(C)C(O)(CCc1ccc(Cl)cc1)Cn1cncn1` (stereo not given), the relative growth was 0.924.

As for `CNC(=O)Oc1cccc(/N=C/N(C)C)c1`, the relative growth is 0.983.

With `CSc1nnc(C(C)(C)C)c(=O)n1N`, the relative growth was 0.94.

Regarding `O=C(O)CNCP(=O)(O)O`, the relative growth was 1.04.

In the case of `CNC(=O)ON=C(C)SC`, the relative growth was 0.996.
